Results filed as inconclusive are left out. Active and inactive are the calls of the source. Calls come from the whole dose curve; as a rule, active = well fitted curve in the direction sought with a large enough effect; inconclusive = small, poorly fitted or top-dose-only effect, or another doubt; inactive = no such curve, though single readings can be large; an effect the other way counts as inactive or inconclusive.

Assay [1] deals with Single-stranded DNA cytosine deaminase (Homo sapiens) (UniProt Q9GZX7). Put plainly: Validation qHTS assay for inhibitors of Activation Induced Cytidine Deaminase (AID): AID signal (AID 1347429). Note: potency is the fitted concentration of half-maximal effect. Put shortly: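 Steps: dispense AID with UDG; pin-transfer compound up to 114 uM final; add DJC20/DJC23 substrate and hold 4 hr at room temperature; add NaOH, hold 30 min; read FRET signal (540/590 nm).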
For orientation: qHTS replaces the single test concentration by a dilution series.

A short description of assay [2]: Primary qHTS for inhibitors of La Crosse Virus (LACV) - induced cell death in SH-SY5Y cells (AID 1508616).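 Note: top concentration of the series differs between compounds; higher means more rescue of cells from virus-induced death.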 In outline: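 SH-SY5Y, 6000 cells/well; cpd via pin tool in DMSO; LACV 0.01 MOI; 6 d 37C 5% CO2; ATPLite, 5 min RT; luminescence normalized to ±virus DMSO controls.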
For assay [3], the target named is Calcium and integrin-binding protein 1 (Homo sapiens) (UniProt Q99828). Briefly: Validation qHTS for Identification of Calcium Integrin Binding protein 1 (CIB1) Competitor (AID 1508618). In outline:
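Fluorescence polarization with 1 uM CIB1-GST and 100 nM FITC-alphaIIb peptide in HEPES pH 7.4, NaCl, 5 mM CaCl2, Tween20. Compounds at up to 114 uM final, preincubated with protein 15 min; read after 15 min more at RT.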

Assay [4] is described as follows: Primary qHTS for small molecule stabilizers of the endoplasmic reticulum resident proteome: Secreted ER Calcium Modulated Protein (SERCaMP) assay (AID 1508630). In outline:
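The SH-SY5Y reporter protocol was run at 3 concentrations up to 38.3 uM (primary) or 11 concentrations (follow-up): 16 h compound, 100 nM thapsigargin for 4 h, then extracellular luciferase luminescence.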

For another assay, the target named is Papain (Carica papaya) (UniProt P00784). Briefly: Primary qHTS assay for inhibitors of the protease papain (AID 1645873).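 Note: papain turnover of Z-FR-AMC read as the AMC fluorescence gain over 10 min.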 Note: potency is the fitted concentration of half-maximal effect.
Assay [5] in a line: Counterscreen qHTS for small molecule stabilizers of the endoplasmic reticulum resident proteome: GLuc-NoTag assay (AID 1508627). Note: potency is the fitted concentration of half-maximal effect. In outline: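 Secreted GLuc lacking the SERCaMP modification is measured in SH-SY5Y cells exposed to compound for 19 h and then to thapsigargin (100 nM, 4 h) to deplete ER calcium; hits retested at 11 concentrations, up to 76.6 uM.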
Background: Counterscreens check selectivity or assay interference.

Sequence of Calcium and integrin-binding protein 1 (Homo sapiens) (Q99828 whole entry, looked up): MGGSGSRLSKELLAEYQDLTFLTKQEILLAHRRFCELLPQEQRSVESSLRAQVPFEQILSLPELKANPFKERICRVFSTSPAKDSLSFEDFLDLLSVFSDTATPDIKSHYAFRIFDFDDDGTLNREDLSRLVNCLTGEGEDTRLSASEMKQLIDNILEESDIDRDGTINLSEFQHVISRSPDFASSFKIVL
Sequence of Single-stranded DNA cytosine deaminase (Homo sapiens) (Q9GZX7 whole entry, looked up): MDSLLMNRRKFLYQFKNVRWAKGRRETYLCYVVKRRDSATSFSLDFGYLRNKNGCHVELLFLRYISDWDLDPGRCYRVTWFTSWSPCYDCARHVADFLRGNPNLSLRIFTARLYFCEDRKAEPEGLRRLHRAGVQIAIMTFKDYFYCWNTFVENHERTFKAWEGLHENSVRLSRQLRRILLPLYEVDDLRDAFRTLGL
Sequence of Papain (Carica papaya) (P00784 whole entry, looked up): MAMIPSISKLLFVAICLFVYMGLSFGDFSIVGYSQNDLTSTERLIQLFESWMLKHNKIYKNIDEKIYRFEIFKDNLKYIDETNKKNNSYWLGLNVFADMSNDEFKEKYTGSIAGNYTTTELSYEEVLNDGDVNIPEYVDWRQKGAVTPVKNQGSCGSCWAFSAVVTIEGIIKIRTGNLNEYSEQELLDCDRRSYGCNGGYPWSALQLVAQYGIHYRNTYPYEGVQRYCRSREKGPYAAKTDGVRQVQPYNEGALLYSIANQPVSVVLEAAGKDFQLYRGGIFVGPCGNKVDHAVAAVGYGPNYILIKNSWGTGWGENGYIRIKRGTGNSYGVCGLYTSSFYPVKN

With `CC(=O)/C(C)=N/O`, the Potency entry in assay [1], in assay [2], in assay [3] and in assay [4] was “inactive” each time. The Potency with Papain (Carica papaya) was 2 µM (active).
As to `CCCCCCCCCC[Si](C)(C)CCC(=O)NC(Cc1ccc(C)cc1)c1ccccc1` (centres undefined), the Potency result (in assay [1]; in assay [2]; in assay [3]; in assay [4]; with Papain (Carica papaya)) was “inactive” each time.
Turning to `NCCS(=O)O`, the Potency entry (in assay [1]; in assay [2]; in assay [3]; in assay [4]; in the assay with Papain (Carica papaya)) was “inactive” throughout.
`Nc1nc2[nH]c(=O)cnc2c(=O)[nH]1`: the Potency result (in assay [1]; in assay [2]; in assay [3]; in the assay with Papain (Carica papaya)) was “inactive” throughout.
With `O=c1ccc2c(OCCCCc3ccccc3)c3ccoc3cc2o1`, the Potency result (in assay [1]; in assay [2]; in assay [3]; with Papain (Carica papaya)) was “inactive” each time.
Consider `COc1ccc2c(c1)c(CC(=O)O)c(C)n2Cc1ccc(Cl)cc1`, for which the Potency result (in assay [1]; in assay [2]; in assay [4]; with Papain (Carica papaya)) was “inactive” each time.
Regarding `NC(=O)CC[C@H](N)C(=O)O`, the Potency entry (in assay [1]; in assay [2]; in assay [3]; in the assay with Papain (Carica papaya)) was “inactive” throughout.
In the case of `Fc1ccc(CN(C2=NCCN2)c2c(Cl)cccc2Cl)cc1`, the Potency result (in assay [1]; in assay [2]; in assay [3]; in the assay with Papain (Carica papaya)) was “inactive” throughout.
With `O=C(O)/C=C/c1ccc(O)c(O)c1`, the Potency entry (in assay [1]; in assay [2]; in assay [3]; in the assay with Papain (Carica papaya)) was “inactive” in each case.
Consider `NCC(O)c1ccc(O)c(O)c1` (centres undefined), for which the Potency result in assay [1], in assay [2] and in assay [4] was “inactive” in each case.
For the compound `COc1ccc(CCn2nnnc2C2(c3ccc(C)cc3)CC2)cc1`, the Potency entry in assay [1], in assay [2] and in assay [4] was “inactive” in each case.
With `C[C@H](NC(=O)/C(C#N)=C/c1ccc(O)c(O)c1)c1ccccc1`, the Potency entry (in assay [1]; in assay [2]; in assay [3]; in the assay with Papain (Carica papaya)) was “inactive” in each case.
As to `O=C1Nc2ccc(I)cc2/C1=C/c1cc(Br)c(O)c(Br)c1`, the Potency entry (in assay [1]; in assay [2]; in assay [3]; with Papain (Carica papaya)) was “inactive” in each case.
For the compound `Oc1ccc(/C=C/c2ccc(/C=C/c3ccc(O)cc3)c(Br)c2)cc1`, the Potency entry (in assay [1]; in assay [2]; in assay [3]; with Papain (Carica papaya)) was “inactive” throughout.
As to `CC(=O)NNC(=O)N1Cc2ccccc2Oc2ccc(Cl)cc21`, the Potency result (in assay [1]; in assay [2]; in assay [3]; in the assay with Papain (Carica papaya)) was “inactive” each time.
Regarding `N#C/C(=C\c1ccc(O)c(O)c1)C(=O)NCCCNC(=O)/C(C#N)=C/c1ccc(O)c(O)c1`, the Potency result in assay [1] and in assay [2] was “inactive” in each case. Moreover, the Potency is 20 µM (active) in assay [5] and 22.4 µM (active) with Papain (Carica papaya).
With `COc1cc2c(CCNC(C)=O)c[nH]c2cc1O`, the Potency result (in assay [1]; in assay [2]; in assay [3]; with Papain (Carica papaya)) was “inactive” in each case.
In the case of `N#Cc1cc2nc(O)c(O)nc2cc1[N+](=O)[O-]`, the Potency entry in assay [1], in assay [2] and in assay [4] was “inactive” in each case.
In the case of `O=c1onc2cnc3ccccc3n12`, the Potency entry in assay [1], in assay [2] and in assay [4] was “inactive” in each case.
As to `CC(/C=C/c1cccc(Oc2ccc(F)cc2)c1)N(O)C(N)=O` (centres undefined), the Potency result in assay [1], in assay [2] and in assay [4] was “inactive” in each case.
Turning to `O=C(O)C1CCCNC1` (centres undefined), the Potency result (in assay [1]; in assay [2]; in assay [3]; in the assay with Papain (Carica papaya)) was “inactive” in each case.
`O=C(O)/C=C/c1cnc[nH]1`: the Potency result (in assay [1]; in assay [2]; in assay [3]; in the assay with Papain (Carica papaya)) was “inactive” each time.
Regarding `CC(C)(CO)Cc1cc(C(C)(C)C)c(O)c(C(C)(C)C)c1`, the Potency result (in assay [1]; in assay [2]; in assay [3]; in the assay with Papain (Carica papaya)) was “inactive” each time.
Take `CCCCCCC/C=C\CCCCCCCCC(=O)O`: the Potency in assay [1] is 70.8 µM (active). Moreover, the Potency entry in assay [2] and in assay [4] was “inactive” in each case.
In the case of `CC1=C(/C=C/C(C)=C/C=C/C(C)=C\C(=O)O)C(C)(C)CCC1`, the Potency result (in assay [1]; in assay [2]; in assay [3]; with Papain (Carica papaya)) was “inactive” each time.
For the compound `N#CC(C#N)=C(N)/C(C#N)=C/c1ccc(O)cc1`, the Potency entry in assay [1], in assay [2] and in assay [4] was “inactive” each time.
As to `O=C(O)c1cc(=O)cc(C(=O)O)[nH]1`, the Potency result (in assay [1]; in assay [2]; in assay [3]; with Papain (Carica papaya)) was “inactive” each time.
For `CC1CNCCN1S(=O)(=O)c1cccc2cnccc12` (centres undefined), the Potency entry (in assay [1]; in assay [2]; in assay [3]; with Papain (Carica papaya)) was “inactive” throughout.
In the case of `C[C@]12C=CC(=O)C=C1CC[C@@H]1C2=CC[C@]2(C)[C@@H](C(=O)CN3CCN(c4cc(N5CCCC5)nc(N5CCCC5)n4)CC3)CC[C@@H]12`, the Potency entry in assay [1], in assay [2] and in assay [5] was “inactive” each time.
Consider `O=C1NC(=O)c2cc(Nc3ccccc3)c(Nc3ccccc3)cc21`, for which the Potency result (in assay [1]; in assay [2]; in assay [3]; in the assay with Papain (Carica papaya)) was “inactive” in each case.
Turning to `CO/N=C(\C(=O)N[C@@H]1C(=O)N2C(C(=O)O)=C(CSc3nc(=O)c(O)nn3C)CSC12)c1csc(N)n1` (some centres undefined), the Potency entry in assay [1], in assay [2] and in assay [4] was “inactive” throughout.
Regarding `O=C(O)/C(=C/c1c(C(=O)O)[nH]c2cc(Cl)cc(Cl)c12)c1ccccc1`, the Potency result in assay [1], in assay [2] and in assay [4] was “inactive” throughout.
Turning to `[Li+]`, the Potency result (in assay [1]; in assay [2]; in assay [3]; with Papain (Carica papaya)) was “inactive” in each case.
For `N[C@H](C(=O)O)[C@H](Cc1ccccc1)C(=O)O`, the Potency entry (in assay [1]; in assay [2]; in assay [3]; with Papain (Carica papaya)) was “inactive” each time.
On to `O=c1[nH]c2cc(Cl)ccc2c(O)c1-c1ccc(Oc2ccccc2)cc1`, for which the Potency result (in assay [1]; in assay [2]; in assay [3]; with Papain (Carica papaya)) was “inactive” throughout.
As for `Oc1ccc(Cn2cc[nH]c2=S)cc1`, the Potency entry (in assay [1]; in assay [2]; in assay [3]; with Papain (Carica papaya)) was “inactive” throughout.
Take `NCCC1CCCC(CCN)N1` (centres undefined): the Potency entry (in assay [1]; in assay [2]; in assay [3]; in the assay with Papain (Carica papaya)) was “inactive” each time.
Take `CCc1ccc2c(-c3cccc(Cl)c3)nc(=O)n(CC)c2n1`: the Potency result (in assay [1]; in assay [2]; in assay [3]; with Papain (Carica papaya)) was “inactive” throughout.
On to `N=C(N)c1ccc(N)cc1`, for which the Potency entry (in assay [1]; in assay [2]; in assay [3]; with Papain (Carica papaya)) was “inactive” in each case.
Turning to `Cn1ccnc1`, the Potency result (in assay [1]; in assay [2]; in assay [3]; with Papain (Carica papaya)) was “inactive” in each case.
Consider `N[C@@H](Cc1ccc(F)cc1)C(=O)O`, for which the Potency result (in assay [1]; in assay [2]; in assay [3]; with Papain (Carica papaya)) was “inactive” throughout.
For `CC(=O)O[C@H]1CC2(C)[C@@H](C[C@@H](O)[C@H]3[C@@]4(C)CC[C@@H](O)[C@@H](C)[C@@H]4CC[C@@]32C)C1=C(CCC=C(C)C)C(=O)O` (some centres undefined), the Potency entry (in assay [1]; in assay [2]; in the assay with Papain (Carica papaya)) was “inactive” throughout.
Take `C[C@@H](NCCc1ccc(O)cc1)[C@@H](O)c1ccc(O)cc1`: the Potency result (in assay [1]; in assay [2]; in assay [4]; with Papain (Carica papaya)) was “inactive” in each case.
On to `NC1(C(=O)O)CCc2cc(C(=O)O)ccc21` (centres undefined), for which the Potency result (in assay [1]; in assay [2]; in assay [4]; in the assay with Papain (Carica papaya)) was “inactive” in each case.
Turning to `CCCC[C@@]1(C2CCCC2)Cc2cc(OCC(=O)O)c(Cl)c(Cl)c2C1=O`, the Potency result in assay [1], in assay [2] and in assay [4] was “inactive” each time. The Potency with Papain (Carica papaya) is 25.1 µM (active).
Turning to `CC(=O)O[C@H]1Cc2ccccc2N(C(N)=O)c2ccccc21`, the Potency result (in assay [1]; in assay [2]; in the assay with Papain (Carica papaya)) was “inactive” each time.
Turning to `CCCCCC(O)CCCC(=O)O` (centres undefined), the Potency result (in assay [1]; in assay [2]; in assay [4]; with Papain (Carica papaya)) was “inactive” each time.

The values above are taken from PubChem BioAssay (NCATS).
